Most compounds without a hit are left out; they make up all but 7.9% or so of the library.
KB-V1 MDR tox = KB-V1 MDR subline cytotoxicity; AID 1347076; hit rate 3.4% among 400,000; KB-V1 MDR cells viability, CellTiter-Glo, 72 h; Potency, µM (top dose mostly 46.1 µM), hits mostly cytotoxic; note: nearly all actives have a fitted effect of over 60% in size
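Cytotoxicity toward P-gp-expressing KB-V1 cells was determined as loss of CellTiter-Glo luminescence after 72 h at 37 degrees C. Compounds were tested in quantitative HTS format across a concentration range, with curves fitted to normalized data.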
HT1080 IDH1KD tx = HT-1080 IDH1 knockdown cell toxicity (counter line); hit rate 2% among 360,000; Potency, µM (series often up to 46.1 µM), hits mostly cytotoxic; AID 686971; HT-1080 IDH1 knockdown viability, ATP luminescence, 48 h
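HT-1080-IDH1KD cells (IDH1 knocked down), 750/well in RPMI with 5% FBS, treated with compound 48 h at 37 degrees C. Viability by CellTiter-Glo luminescence, normalised to DMSO and no-cell wells; concentration-response curves classed.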
KB-3-1 cytotox = kills parental KB-3-1 adenocarcinoma cells; KB-3-1 viability, CellTiter-Glo ATP luminescence, 72 h; Potency, µM (series often up to 46.1 µM), actives largely listed as cytotoxic; hit rate 1.4% among 400,000; note: nearly all actives have a fitted effect of over 60% in size
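Parental KB-3-1 viability, qHTS format: 72 h compound exposure, 37 °C; CellTiter-Glo; media-only wells and DMSO plates as controls; concentration-effect fits on corrected data.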
MCF10A rereplic = inducers of DNA re-replication in MCF 10A breast cells; hit rate 2.9% among 350,000; Potency, µM (highest dose often 46.1 µM), most hits filed as activators; MCF 10A DNA re-replication, Hoechst nuclear intensity, 48 h; note: nearly all actives have a fitted effect of over 50% in size
HT1080-NT tox = kills 2HG-producing HT-1080-NT fibrosarcoma cells | HT-1080-NT fibrosarcoma viability, CellTiter-Glo ATP luminescence, 48 h | Potency, µM (series often up to 46.1 µM), actives largely listed as cytotoxic | hit rate 1.6% among 360,000;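 note: NT is the 2HG producing partner of a matched IDH1 knockdown line; nearly all actives have a fitted effect of over 55% in size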
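750 cells/well, RPMI + 5% FBS; 2 h settle, compound pin-transfer, 48 h at 37 degrees C. CellTiter-Glo 10 min RT, luminescence. Normalized to DMSO and media-only wells.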
SW480 rereplic = induces DNA re-replication in SW480 colon adenocarcinoma cells; hit rate 1.8% among 340,000; SW480 DNA re-replication, Hoechst DNA content imaging, 48 h; Potency, µM (series often up to 46.1 µM), actives largely listed as activators; AID 624297; note: nearly all actives have a fitted effect of over 55% in size
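DNA re-replication was detected as more nuclei of elevated Hoechst intensity after 48 hr exposure to compound (23 nL pinned per well of 250 cells).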
Hits are given with their value; n = inactive; u = inconclusive; x = no result shown; [ ] = another dose, or the depositor's remark. Calls come from the whole dose curve; as a rule, active = well fitted curve in the direction sought with a large enough effect; inconclusive = small, poorly fitted or top-dose-only effect, or another doubt; inactive = no such curve, though single readings can be large; an effect the other way counts as inactive or inconclusive.

SMILES	KB-V1 MDR tox	HT1080 IDH1KD tx	KB-3-1 cytotox	MCF10A rereplic	HT1080-NT tox	SW480 rereplic
COc1ccc(C2=NOC(C(=O)NCc3ccccc3)C2)cc1 (stereo not given)	7.3µM	2.2µM	7.3µM	0.37µM	2.5µM	2.6µM
COc1ccccc1COCC(O)CN(Cc1ccco1)Cc1ccccc1O (stereo not given)	7.31µM	n	n	n	n	n
O=C1c2ccccc2S(=O)(=O)c2cc(N3CCC4(CC3)OCCO4)ccc21	7.3µM	n	n	u	n	n
COc1cc2c3nnc(-c4ccc(F)cc4)c-3cn(Cc3ccccc3F)c2cc1OC	n	u	14.6µM	9.2µM	u	u
COc1ccc2cc(-c3[nH]ncc3CN3CCCN(c4ccccc4)CC3)ccc2c1	u	u	n	u	u	u
Cc1[nH]n(-c2ccccc2)c(=O)c1N=Nc1c(O)cc(S(=O)(=O)N(C)C)c2ccccc12	n	9.2µM	u	n	u	5.8µM
CCc1nc2cccnc2n1-c1ccc(CC(=O)NC(C)CC)cc1 (stereo not given)	n	n	n	n	n	n
COc1ccc(NC(=O)CSc2ncnc3c2sc2ccccc23)c(OC)c1	n	n	n	u	n	n
CC[C@]1(O)C[C@H]2CN(CCc3c([nH]c4ccccc34)[C@@](C(=O)OC)(c3cc4c(cc3OC)N(C=O)[C@H]3[C@@](O)(C(=O)OC)[C@H](OC(C)=O)[C@]5(CC)C=CCN6CC[C@]43[C@@H]65)C2)C1	n	x	0.116µM	u	x	0.299µM
O=C(COC(=O)c1ccccc1[N+](=O)[O-])NCCCc1ccccc1	n	n	n	18.4µM	n	n
Cc1ccc(-n2cc(CN3CCN(c4ccccn4)CC3)c(-c3ccc(F)cc3)n2)cc1	u	u	u	18µM	n	u
CC(=O)Nc1ccc(N=Cc2c(O)c3ccccc3oc2=O)cc1	n	n	n	n	n	n
COC(=O)c1ccccc1NC(=O)COCc1cc(-c2cccs2)on1	n	x	n	x	x	x
CCCCOc1ccc(CSCCN=C(N)N)cc1	n	26µM	n	u	u	u
Cc1c(CCC(=O)N2CCC(C(=O)O)(c3ccccc3)CC2)c(=O)oc2cc3oc4c(c3cc12)CCCC4	n	n	n	n	n	n
CCN(CC)C(=S)NC(=O)Cc1ccccc1	n	n	n	n	n	n
O=C(O)Cn1cnc2c(=S)nc[nH]c21	n	n	n	n	n	n
COc1ccc(S(=O)(=O)NCc2ccccn2)cc1NC(=O)c1ccccc1F	1.8µM	5.8µM	1.5µM	13µM	4.6µM	5.8µM
CC1CCCCN1CCNC(=O)c1ccc2c(=O)n(Cc3ccc(Cl)cc3)c(=S)[nH]c2c1 (stereo not given)	n	23µM	n	7.3µM	21µM	u
Cc1oc(-c2ccccc2F)nc1CN1CCC(C(=O)NCCC2=CCCCC2)CC1	8.2µM	n	u	n	n	n
Cc1nc(Cc2nnc(SC(C)C(=O)N3c4ccccc4NC(=O)C3(C)C)o2)cs1 (stereo not given)	n	n	n	n	n	n
CCc1ccc(-n2nc(C)c3c(C)cc(=O)n(Cc4nc(-c5ccccc5)oc4C)c32)cc1	n	x	n	x	x	x
COC(=O)CC1(C(=O)OC)Oc2ccc(Br)cc2C(=O)N1c1cc(Cl)c(Cl)cc1Cl (stereo not given)	10µM	n	u	n	u	u
c1ccc2c(c1)c1c(c3ccccc32)CN2CCCC2C1 (stereo not given)	16µM	23µM	u	u	u	18µM
CCC(=O)N1N=C(c2cccc(NS(C)(=O)=O)c2)CC1c1cccs1 (stereo not given)	18µM	n	n	n	n	n
SMILES	KB-V1 MDR tox	HT1080 IDH1KD tx	KB-3-1 cytotox	MCF10A rereplic	HT1080-NT tox	SW480 rereplic
CO/N=C/c1ccc(OC)c(Oc2nc(OC)cc(OC)n2)c1	n	u	18.4µM	16.4µM	u	18.4µM
COc1ccc(-c2nc(SCC(=O)Nc3nccs3)c(-c3ccc(Cl)cc3)[nH]2)cc1	u	u	u	n	u	n
COc1c(C)cc(S(=O)(=O)Nc2cccc(-c3ccc(N4CCOCC4)nn3)c2)c(C)c1C	n	x	21µM	x	x	x
O=C(NC(=S)Nc1ccc(Cl)cn1)C12CC3CC(CC(C3)C1)C2	n	n	n	u	n	n
CCOc1ccc(NC(=O)c2ccc(NC(=O)c3ccc(NC(N)=O)cc3)cc2)cc1	n	n	n	n	n	n
COc1ccc(C(C)(O)c2nc(-c3ccccc3)cs2)cc1 (stereo not given)	u	16µM	u	x	u	x
c1cc2nc(C34CC5CC(CC(C5)C3)C4)[nH]c2cn1	u	n	n	n	n	n
CN(c1ccccc1)c1cc(Br)nc(Br)c1	21µM	n	u	n	n	n
CC(Sc1nnnn1C1CC1)C(=O)N1c2ccccc2NC(=O)C1(C)C (stereo not given)	21µM	n	n	n	n	n
CN(C)CC(C(=O)c1ccccc1)c1ccccc1 (stereo not given)	u	13µM	u	2.6µM	n	n
CC(=O)C1=C(O)C(=O)N(c2ccc(Br)cn2)C1c1ccc(F)cc1 (stereo not given)	u	n	n	n	u	7.3µM
Nc1ccc2nc(-c3ccccc3)[nH]c2c1	n	n	n	u	n	n
CC(=O)c1ccc(S(=O)(=O)N(C)CC(=O)Nc2cc(C)on2)cc1	n	n	n	n	n	n
O=C(CSc1nnc(Nc2ccccc2)s1)NCc1cccs1	u	n	n	n	n	n
C(=C\c1ccccc1)/CN1CCN(C(c2nnnn2C2CCCCC2)C2CC2)CC1 (stereo not given)	18µM	u	n	x	u	x
O=C(c1cc(COc2ccc(F)cc2Cl)on1)N1CCCCCC1	n	n	n	u	n	n
COc1cccc(CNCCSc2nnnn2C)c1OCc1ccccc1	u	x	n	x	x	x
CC(C)N1C(=O)c2ccccc2N(Cc2ccccc2)S1(=O)=O	n	n	n	n	n	n
COc1cc(/C=N/NC(=O)C23CC4CC(CC(C4)C2)C3)cc(Br)c1O	n	n	u	n	n	u
CC(C)NC(=O)c1ccc(NC(=O)CC2SC(N3CCCCC3)=NC2=O)cc1 (stereo not given)	n	n	n	n	n[9.24 µM]	n
Cn1cc([N+](=O)[O-])c(C(=O)Nc2cc(Oc3ccccc3)cc([N+](=O)[O-])c2)n1	u	6.51µM	u	2.91µM	18.4µM	4.11µM
O=C(CCc1ccccc1)Nc1cc2c(cc1Cl)OCCO2	20.6µM	n	n	n	n	n
CCCc1nc(SCC(=O)N2CCOCC2)c2c(C)c(C)sc2n1	9.2µM	n	n	u	n	n
COc1ccc2nc(-c3ccccc3)cc(C(=O)OCC(=O)N3CCCCC3)c2c1	u	n	u	n	n	21µM
CO/N=C(/CS(=O)Cc1ccc(Cl)cc1)c1ccc(Cl)cc1 (stereo not given)	u	n	n	u	n	n
CSCCC1NC2(C(=O)Nc3c2ccc(Cl)c3C)[C@@H]2C(=O)N(C3CCCC3)C(=O)[C@H]12 (stereo not given in full)	4.11µM	n	u	n	n	u
